Bioassay records deposited in PubChem by several laboratories.
NR3A LBD binder: modulates the human NR3A ligand-binding domain; AID 1259313; 340,000 tested, 2.5% active; Tm shift relative to glycine control, % at 25 µM; NR3A LBD differential scanning fluorimetry, Tm shift; 0% = protein alone, 100% = glycine-bound protein;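 active = melting temperature shift of at least 10% of the positive control shift, at one fixed dose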
rCAG RNA binder: molecules binding r(CAG) RNA repeats. r(CAG) RNA repeat, TO-PRO-1 dye displacement fluorescence. inhibition, % at 3 µM. 370,000 tested, 1.3% active. AID 651821;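 active = inhibition above the plate cutoff, the mean of all test compounds on that plate plus 3 SD, cut at about 35% in these data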;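 note: 0% = DMSO alone and 100% = 100 µM mitoxantrone as full dye displacement; higher means more dye released from RNA so lower well fluorescence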
NadD block: NadD (S. aureus) enzyme inhibition | purified NadD enzyme, colorimetric absorbance read-out | inhibition, % at 20 µM | 360,000 tested, 0.78% active | AID 602399; in the data active = inhibition above about 26%
FAS TE block: inhibitors of human fatty acid synthase thioesterase domain; recombinant FAS-TE, OMFH fluorogenic substrate, fluorescence endpoint; P49327; 360,000 tested, 0.67% active; inhibition, % at 15 µM;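 active = compounds whose normalised, plate-corrected inhibition of enzyme fluorescence in the single-dose primary screen is 50% or more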;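 note: 0% = DMSO with enzyme and 100% = substrate without enzyme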
FAS-TE inh conf: FAS thioesterase (human) inhibition, confirmation; inhibition, % at 15 µM; 2,300 tested, 45% active; shares compounds with FAS TE block; recombinant FAS-TE, OMFH fluorogenic substrate, fluorescence;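 active = compounds inhibiting the enzyme by at least 50% at 15 µM in any one of the replicates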;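 note: 0% = enzyme with DMSO only and 100% = wells lacking enzyme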
The depositor's hits bear a star; nt = no result given. A selection: hits, their analogues and other compounds. The true share with any hit is near 4.3%.

SMILES	NR3A LBD binder	rCAG RNA binder	NadD block	FAS TE block	FAS-TE inh conf
COCCCNC(=O)c1cc(Nc2ccc(OC)cc2OC)nc2ccccc12	-1.3	-1.6	-3.4	-6.6	nt
O=C(Nc1cccc(C(F)(F)F)c1)c1cccnc1NCCc1ccccc1	27.8*	12.4	-1.0	52.8*	31.1
COCCN1C(=O)C(CC(=O)Nc2ccc(C(=O)O)cc2)SC1=Nc1ccccc1 (stereo unspecified)	3.1	4.2	0.4	-6.3	nt
O=C(NC(=S)Nc1ccc(F)c(Cl)c1)C1CC1	0.9	-5.4	-8.5	6.8	nt
Cc1nc([N+](=O)[O-])cn1CC(Cl)Cn1cc([N+](=O)[O-])nc1C	nt	3.2	nt	nt	nt
C[C@@H]1CCCCO[C@H](CN(C)C(=O)Nc2ccc3c(c2)OCO3)[C@H](C)CN([C@@H](C)CO)C(=O)c2cc(NS(=O)(=O)c3ccc(Cl)cc3)ccc2O1	nt	13.4	26.6	59.1*	14.0
CCCCNC(=S)Nc1cc([N+](=O)[O-])ccc1C	-0.5	-2.8	3.1	50.9*	36.5*
C[C@@H]1CN([C@H](C)CO)C(=O)c2ccccc2-c2ccccc2CO[C@@H]1CN(C)C(=O)Nc1ccccc1	nt	1.3	nt	nt	nt
CCCCCCCCN1C(=O)[C@@H](CC(=O)N2CCC(c3ccccc3)CC2)C[C@@]2(C(=O)OC)C1=C[C@H](C1CCCC1)O[C@@H]2C	nt	2.8	nt	nt	nt
O=C(Cn1c(=O)c2c(ncn2Cc2ccccc2)n(Cc2ccccc2)c1=O)N1CCc2ccccc21	1.9	8.6	15.5	65.7*	21.5
CS(=O)(=O)c1cc([N+](=O)[O-])c(Sc2nc3ccccc3[nH]2)c([N+](=O)[O-])c1	0.9	7.0	-2.1	51.0*	32.1
COc1cc(/C=N/NC(=O)c2cncc(Br)c2)cc([N+](=O)[O-])c1O	-5.0	18.0	2.1	57.5*	69.5*
Cc1ccc2c(c1C)-c1c(ccc(C)c1C)C(=O)C2=O	4.0	3.2	0.2	61.1*	56.0*
O=C1OCCN1C(=O)[C@H]1[C@H](c2ccccc2)C(c2cccc(Cl)c2)=NN1c1ccccc1	0.3	nt	13.1	56.3*	17.8
O=S1(=O)c2c(cccc2N2CCSCC2)Oc2ccccc2CN1Cc1cn(Cc2ccc(Cl)cc2)nn1	nt	4.4	nt	nt	nt
CN1C(=O)/C(=C/c2cc(N=Nc3ccccc3)ccc2O)SC1=S	372.4*	14.6	4.6	58.5*	14.2
CCc1ccc(NC(=O)c2cccc(NC3=NC4CS(=O)(=O)CC4S3)c2)cc1 (stereo unspecified)	-6.7	7.4	0.8	-2.1	nt
Cc1cc(C)cc(NC(=O)OC2CCC23CCCCC3)c1 (stereo unspecified)	nt	-1.1	nt	nt	nt
COc1ccc2c(c1)OC[C@H]1[C@H]2N2C(=O)c3ccc(C)cc3NC(=O)[C@@]2(C)[C@H]1c1ccccc1	-5.0	9.7	12.4	90.3*	40.3
COCCN(C[C@@H]1[C@H](c2ccccc2)[C@H](CO)N1c1nc(C)c(C)s1)S(=O)(=O)c1ccccc1[N+](=O)[O-]	nt	8.1	nt	nt	nt
O=C(/C=C/c1cccs1)c1ccc(Br)cc1	0.1	5.1	-6.8	0.0	nt
CC(C)C[C@H]1COc2cccc(F)c2S(=O)(=O)N1Cc1cn(CCC2OCCCO2)nn1	nt	1.7	nt	nt	nt
COc1ccc(Nc2nc(N)c([N+](=O)[O-])c(NCCO)n2)cc1	0.5	3.0	-0.6	-3.8	nt
C[C@@H]1CCCCO[C@@H](CN(C)S(=O)(=O)c2cccs2)[C@@H](C)CN([C@H](C)CO)C(=O)c2cc(NS(=O)(=O)c3ccccc3)ccc2O1	nt	9.8	14.8	62.7*	14.3
COc1ccc(-c2cc(-c3ccc(O)cc3)nc(N)c2C#N)cc1	4.6	8.4	-4.5	56.7*	34.4
SMILES	NR3A LBD binder	rCAG RNA binder	NadD block	FAS TE block	FAS-TE inh conf
Cc1cc(Oc2ccccc2)nc(-c2ccccc2O)n1	1.5	-0.4	2.4	22.3	nt
O=C1c2cccc3c(N4CCOCC4)c([N+](=O)[O-])cc(c23)C(=O)N1c1cccc2ccccc12	-6.6	9.7	26.5	76.8*	25.1
CCN(CC)C(=O)C1CCCN(c2ccc([N+](=O)[O-])cc2/C=N/NC(=O)c2cccc(Br)c2)C1 (stereo unspecified)	-5.0	11.1	22.0	86.3*	17.0
Cc1ccc2cc(C(c3nnnn3C3CCCC3)N(Cc3ccco3)Cc3cccs3)c(=O)[nH]c2c1 (stereo unspecified)	-0.9	15.9	39.4*	15.7	nt
O=[N+]([O-])c1ccccc1-c1cc(-c2ccccc2O)n[nH]1	-2.7	8.5	-2.3	3.3	nt
O=C(NCCc1c[nH]c2ccccc12)OCc1cn(-c2ccccc2Cl)nn1	nt	4.5	nt	nt	nt
Cc1c(OCC(=O)NC(Cc2ccc(Cl)cc2)C(=O)O)ccc2c(-c3ccccc3)cc(=O)oc12 (stereo unspecified)	-9.7	12.6	10.5	54.6*	62.0*
CC(C)NC(=O)OC[C@H]1O[C@H](C#Cc2ccc(C(C)(C)C)cc2)C=C[C@H]1O	nt	0.9	nt	nt	nt
CCCC[C@H](C(=O)N(C)c1ccccc1)[C@@H](O)c1ccc2ccccc2c1	nt	2.5	nt	nt	nt
O=C(NCC1OCCc2ccccc21)c1ccc(NC(=O)c2ccccc2Cl)cc1 (stereo unspecified)	9.8	7.7	-2.4	-4.0	nt
COc1ccc(/C=C2\SC(=S)N(CCCC(=O)Nc3cccc(C(=O)O)c3)C2=O)cc1OC	-8.7	23.4	14.5	-4.9	nt
O=S(=O)(Nc1cccc(-c2ccc(N3CCCCCC3)nn2)c1)c1ccccc1F	-2.8	10.8	12.3	55.5*	62.1*
CCN=C1NC(c2ccc(F)cc2)C(C(=O)OC)=C(C)N1Cc1ccccc1C(F)(F)F (stereo unspecified)	nt	3.8	nt	nt	nt
COc1cc2c(cc1NC(=O)c1cc(-c3ccccn3)nc3ccccc13)oc1ccccc12	-2.6	-4.1	13.3	57.2*	-4.7
O=C(NCC1COCCO1)C1CCN(S(=O)(=O)c2cccs2)CC1 (stereo unspecified)	nt	-0.1	nt	nt	nt
COc1cccc(-n2c(CN3CCN(c4ccccc4)CC3)nc3ccc([N+](=O)[O-])cc3c2=O)c1	4.6	3.7	17.4	71.5*	31.1*
O=S(=O)(c1ccc(C(F)(F)F)cc1)N1CCCc2nc(-c3ccc(F)cc3)ccc21	nt	4.6	nt	nt	nt
CCCN1CCCCC(NC(=O)c2ccccc2OC)C1=O (stereo unspecified)	nt	-1.1	nt	nt	nt
Cc1nc(N2CCOCC2)nc(Oc2ccccc2)c1[N+](=O)[O-]	-1.2	-1.5	-5.2	51.6*	42.8
O=C(NC1CCCCN(Cc2cccc(C(F)(F)F)c2)C1=O)c1ccc(COc2ccccc2)cc1 (stereo unspecified)	nt	0.9	nt	nt	nt
COc1ccc2c(c1)c(CC(=O)Nc1ccc(C(C)=O)cc1)c(C)n2C(=O)c1ccc(Cl)cc1	9.7	18.9	18.5	54.1*	29.5
COc1ccc2c(c1)OC[C@H]1[C@H]2N2C(=O)c3cc(OC)ccc3NC(=O)[C@@]2(C)[C@H]1c1ccccc1	-0.8	12.1	3.9	95.0*	54.4*
COc1ccc(C(=O)OCC(=O)c2c[nH]c3ccccc23)c(OC)c1	0.3	7.6	-4.1	4.5	nt
COc1ccc(C2=NN(C(=O)c3ccc(Cl)c([N+](=O)[O-])c3)C(c3ccccc3)C2)cc1 (stereo unspecified)	-1.2	5.6	7.4	56.4*	-1.4
COc1ccc(NC(=O)Nc2ccccc2C(=O)N2CCCC2)cc1OC	nt	2.3	nt	nt	nt
Cc1ccc2c(c1)[C@H]1[C@H](CO2)[C@H](c2ccccc2)[C@]2(C)C(=O)Nc3cc(F)c(F)cc3C(=O)N12	2.0	19.5	1.9	76.1*	21.0
CCCCCCNC(=O)C1CSCCS(=O)(=O)N1Cc1ccccc1 (stereo unspecified)	nt	-3.7	nt	nt	nt
